A word on the inhibition: it is the relative decrease from the control value, in per cent.

Among all 360,000 compounds or so, about 510 (0.14%) were called active.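 Rule for the calls: active = mean normalized replicate activity at least 40 and at least half of replicates scoring 40 or more; inconclusive = only one of the two criteria met; inactive = mean below 40 and under half of replicates reaching 40.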 The sample as a whole holds a higher share of actives than the screen did.

This assay deals with DNA repair and recombination protein RAD54-like (Homo sapiens) (UniProt Q92698). The assay can be described thus: inhibitors of human RAD54 branch migration, primary screen, biochemical, fluorescence, single point (AID 602329).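 Note: 0% = median of neutral control wells and 100% = median of positive control wells; inhibitors cause a drop in the FAM fluorescence signal.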 As to conditions: RAD54 Holliday junction branch migration, FAM/BHQ fluorescence; at 10.4 µM; hits give high values.
Chain of DNA repair and recombination protein RAD54-like (Homo sapiens) (Q92698 whole entry, looked up): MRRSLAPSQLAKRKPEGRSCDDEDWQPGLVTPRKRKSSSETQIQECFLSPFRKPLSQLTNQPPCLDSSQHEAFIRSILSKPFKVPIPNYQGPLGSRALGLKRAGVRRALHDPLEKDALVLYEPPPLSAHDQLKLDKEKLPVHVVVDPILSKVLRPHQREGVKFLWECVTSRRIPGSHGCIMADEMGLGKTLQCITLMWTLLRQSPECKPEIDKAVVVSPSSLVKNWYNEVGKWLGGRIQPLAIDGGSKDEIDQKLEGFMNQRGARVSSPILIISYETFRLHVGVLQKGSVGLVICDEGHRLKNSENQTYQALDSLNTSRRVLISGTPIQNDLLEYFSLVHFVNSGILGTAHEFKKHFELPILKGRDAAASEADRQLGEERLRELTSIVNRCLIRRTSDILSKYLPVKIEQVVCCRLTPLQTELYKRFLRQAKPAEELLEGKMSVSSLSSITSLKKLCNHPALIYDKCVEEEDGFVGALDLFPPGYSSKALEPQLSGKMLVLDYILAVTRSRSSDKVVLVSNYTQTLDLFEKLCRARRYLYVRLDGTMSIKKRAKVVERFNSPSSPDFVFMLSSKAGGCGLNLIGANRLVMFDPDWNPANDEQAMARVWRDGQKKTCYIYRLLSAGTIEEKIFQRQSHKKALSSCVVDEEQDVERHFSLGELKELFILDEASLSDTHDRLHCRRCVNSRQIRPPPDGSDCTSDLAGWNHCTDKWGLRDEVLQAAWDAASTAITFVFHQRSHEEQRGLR
On to `N#C[C@@H]1[C@H](c2ccc(C#CC3CCCCC3)cc2)[C@@H](CO)N1S(=O)(=O)c1ccccc1`, for which the inhibition is 1.51% (inactive).

In the case of `COCC#Cc1cnc2c(c1)C(=O)N([C@H](C)CO)C[C@H](C)[C@H](CN(C)C(=O)Nc1cc(F)ccc1F)O2`, the inhibition is 0.435% (inactive).

Consider `C[C@H]1CN([C@@H](C)CO)C(=O)c2cc(C#CC3CCCC3)cnc2O[C@@H]1CN(C)C(=O)Cc1ccccn1`, for which the inhibition is 3.4% (inactive).

With `CN1CCC[C@@H]1CCO[C@](C)(c1ccccc1)c1ccc(Cl)cc1`, the inhibition is 11.3% (inactive).

Turning to `Cc1ccc2[nH]c(=O)c(CC(=O)O)c(-c3ccccc3)c2c1`, the inhibition was -1.43% (inactive).

Turning to `C[C@@H]1CN([C@@H](C)CO)C(=O)c2cc(NS(=O)(=O)c3ccccc3)ccc2O[C@@H](C)CCCCO[C@H]1CN(C)C(=O)C1CCCCC1`, the inhibition was -16.2% (inactive).

As for `CCCNC(=O)C[C@@H]1CC[C@H]2[C@@H](COC[C@@H](O)CN2Cc2ccccc2F)O1`, the inhibition is 6.11% (inactive).

On to `CC(=O)N1[C@@H]2Cn3c(ccc(C4=CCCC4)c3=O)[C@H]1[C@@H](C(=O)NC1CCC1)[C@@H]2CO`, for which the inhibition is 7.46% (inactive).

`COc1ccc(NC(=O)N(C)C[C@H]2OCc3ccccc3-c3ccccc3C(=O)N([C@H](C)CO)C[C@@H]2C)cc1`: the inhibition was -9.7% (inactive).

Turning to `COc1ccc(CCNC(=O)c2ccc3c(c2)NC(=O)C(N2CCOCC2)S3)cc1OC` (stereo not drawn), the inhibition is -1.36% (inactive).

Consider `Cc1cccc2c1-c1sc(C(=O)NCCCN3CCc4ccccc4C3)cc1CO2`, for which the inhibition is 22% (inactive).

In the case of `CCNC(=O)[C@@H]1[C@@H](CO)[C@@H]2Cn3c(ccc(C4=CCCC4)c3=O)[C@H]1N2Cc1ccccc1`, the inhibition was 2.92% (inactive).

Regarding `C[N+](C)(CCCCCC[N+](C)(C)CCCN1C(=O)c2cccc3cccc(c23)C1=O)CCCN1C(=O)c2cccc3cccc(c23)C1=O`, the inhibition is 115% (active).

On to `O=C(Nc1cccc(Cl)c1)c1cc([N+](=O)[O-])ccc1N1CCN(CCO)CC1`, for which the inhibition was -11.1% (inactive).

`O=c1oc2c(CN3CCCCC3)c(O)ccc2c2c1CCCCC2`: the inhibition was 3.11% (inactive).

In the case of `CO[C@H]1CN(C)C(=O)c2cc(NC(=O)C3CCC3)ccc2OC[C@H](C)N(Cc2nccs2)C[C@H]1C`, the inhibition is 2.2% (inactive).

Turning to `Cc1noc(C)c1NC(=O)Nc1ccc2c(c1)C(=O)N([C@H](C)CO)C[C@@H](C)[C@@H](CN(C)C(=O)NC(C)C)O2`, the inhibition was 8.07% (inactive).

Take `CO[C@@H](CN(C)S(=O)(=O)c1cccc(Cl)c1)[C@H](C)CN([C@H](C)CO)S(=O)(=O)c1cccc(Cl)c1`: the inhibition is 1.71% (inactive).

In the case of `CCCNC(=O)N(C)C[C@H]1Oc2ncc(-c3ccc(C(=O)N(C)C)cc3)cc2C(=O)N([C@@H](C)CO)C[C@@H]1C`, the inhibition is -0.543% (inactive).

On to `C/C=C/c1ccc([C@@H]2[C@@H](CO)N(C(=O)CC)[C@H]2CN(C)C(=O)C2CC2)cc1`, for which the inhibition was -7.87% (inactive).

For the compound `O=C(NCCN1CCN(Cc2ccccc2)CC1)c1cc2c(=O)[nH]c3ccccc3c2s1`, the inhibition was -0.046% (inactive).

Regarding `Cc1ccc(S(=O)(=O)Nc2ccc3c(c2)C(=O)N([C@H](C)CO)C[C@H](C)[C@@H](CN(C)S(=O)(=O)c2cn(C)cn2)OCCCC[C@H](C)O3)cc1`, the inhibition is 1.15% (inactive).

Take `C[C@H](CO)N1C[C@H](C)[C@H](CN(C)S(=O)(=O)c2cccs2)Oc2c(NS(=O)(=O)c3ccc(Cl)cc3)cccc2C1=O`: the inhibition was 3.72% (inactive).

Take `CO[C@@H]1CN(C)C(=O)c2cc(NC(=O)C3CCCC3)ccc2OC[C@@H](C)N(Cc2ccc(F)cc2)C[C@H]1C`: the inhibition is -4.74% (inactive).

As to `C[C@@H]1CN([C@@H](C)CO)C(=O)c2cc(-c3ccncc3)cnc2O[C@@H]1CN(C)C(=O)C1CCCCC1`, the inhibition was -1.52% (inactive).

Take `Cc1ccc(S(=O)(=O)N(C)C[C@H]2Oc3ccc(NC(=O)C4CC4)cc3C(=O)N([C@H](C)CO)C[C@H]2C)cc1`: the inhibition was 8.82% (inactive).

Turning to `C[C@@H]1CN([C@@H](C)CO)C(=O)c2cc(NC(=O)Nc3ccc(C(F)(F)F)cc3)ccc2O[C@@H](C)CCCCO[C@H]1CN(C)C(=O)c1ccccc1`, the inhibition is -3.03% (inactive).

As to `CCC(=O)N(C)C[C@H]1Oc2ncc(-c3ccc(C)cc3)cc2C(=O)N([C@@H](C)CO)C[C@@H]1C`, the inhibition was 12% (inactive).

As for `COc1ccc(S(=O)(=O)Nc2ccc3c(c2)CC(=O)N([C@H](C)CO)C[C@@H](C)[C@@H](CN(C)S(=O)(=O)c2ccc(F)cc2)O3)cc1`, the inhibition is -1.32% (inactive).

As to `O=C(N[C@@H]1C=C[C@H](CC(=O)N2CCOCC2)O[C@H]1CO)c1ccccn1`, the inhibition was -0.273% (inactive).

On to `COc1ccc(S(=O)(=O)N2CC[C@H]3[C@@H](CO)N(C)c4ccc(C#Cc5ccccc5OC)cc4[C@H]32)cc1`, for which the inhibition was 17.3% (inactive).

On to `CCC(=O)N1C[C@@H](C)[C@@H](OC)CN(C)C(=O)c2ccc(NC(=O)c3ccccc3)cc2OC[C@H]1C`, for which the inhibition was -5.42% (inactive).

In the case of `CO[C@@H]1CN(C)C(=O)c2ccc(NS(C)(=O)=O)cc2OC[C@H](C)NC[C@H]1C`, the inhibition was 0.663% (inactive).

As for `Cc1cccn2c(=O)c3cc(C#N)c(=O)n(CCCN4CCOCC4)c3nc12`, the inhibition was 56.4% (active).

As to `COc1ccccc1C(=O)N1C[C@H]2[C@@H](c3ccccc31)[C@H](CO)N2C(=O)C1CC1`, the inhibition was -5.07% (inactive).

As to `CCC(=O)N(C)C[C@@H]1Oc2ncc(/C=C/c3ccccc3)cc2C(=O)N([C@@H](C)CO)C[C@H]1C`, the inhibition was 0.476% (inactive).

As for `O=C1c2ccccc2C(=O)c2c1cccc2N1CCN(CCO)CC1`, the inhibition was 84.2% (active).

As to `C[C@@H]1CCCCO[C@@H](CN(C)C(=O)c2ccccc2)[C@@H](C)CN([C@@H](C)CO)C(=O)c2cc(NS(=O)(=O)c3ccccc3)ccc2O1`, the inhibition is -0.712% (inactive).

As to `Clc1ccc2nc(-c3ccccc3)nc(C(Cl)Cl)c2c1`, the inhibition was -6.9% (inactive).

Consider `CO[C@H]1CC[C@@H]2CCOc3c(C#N)cccc3C(=O)N(C)CCCC(=O)N(C)C[C@@H]1O2`, for which the inhibition was -6.75% (inactive).

In the case of `CCCNC(=O)Nc1ccc2c(c1)C(=O)N(C)C[C@H](OC)[C@H](C)CN(Cc1ccncc1)[C@H](C)CO2`, the inhibition is 3.54% (inactive).

With `CNC(=O)C[C@H]1CC[C@H]2[C@@H](COc3ccc(NC(=O)c4cccc(OC)c4)cc3C(=O)N2C)O1`, the inhibition was 7.1% (inactive).

On to `Cn1cnc(S(=O)(=O)N2C[C@H](O)COC[C@@H]3O[C@H](CC(=O)NCc4cccc(F)c4)CC[C@H]32)c1`, for which the inhibition was 7.2% (inactive).

On to `Cc1cc(C)c2nc3nc(C)cc(C)c3c(N)c2c1`, for which the inhibition is 96% (active).

As for `CO[C@H]1CN(C)C(=O)c2cc(NC(=O)C3CC3)ccc2OC[C@H](C)N(CC2CCCC2)C[C@@H]1C`, the inhibition was -8.31% (inactive).

Regarding `C[C@H](CO)N1C[C@H](C)[C@@H](CN(C)S(=O)(=O)c2cn(C)cn2)Oc2ccc(N(C)C)cc2CC1=O`, the inhibition is -0.235% (inactive).

For the compound `O=C(CC1CC1)Nc1ccc2c(c1)[C@@H]1C[C@@H](CC(=O)NC3CCCCC3)O[C@H](CO)[C@@H]1O2`, the inhibition is -1.82% (inactive).

As for `CCC(=O)N(C)C[C@@H]1Oc2cc(C#CCOC)ccc2S(=O)(=O)N([C@@H](C)CO)C[C@@H]1C`, the inhibition was -1.77% (inactive).

For the compound `C[C@@H]1CN([C@@H](C)CO)S(=O)(=O)c2ccc(-c3ccccc3F)cc2O[C@H]1CN(C)Cc1cncnc1`, the inhibition is -6.21% (inactive).

Consider `Cc1ccc(S(=O)(=O)N(C)C[C@@H]2Oc3ccc(NC(=O)Nc4ccc5c(c4)OCO5)cc3C(=O)N([C@@H](C)CO)C[C@@H]2C)cc1`, for which the inhibition is 2.81% (inactive).

Regarding `CNC[C@H]1OCCCC[C@@H](C)Oc2ccc(NC(=O)c3ccccc3)cc2C(=O)N([C@@H](C)CO)C[C@H]1C`, the inhibition was 6.8% (inactive).

On to `CC(=O)Nc1cc(-c2ccc(N3CCN(C)CC3)cc2)cn2c(-c3ccc(F)cc3)cnc12`, for which the inhibition was 36.5% (inactive).

Take `COc1cccc(NC(=O)N2C[C@@H](O)COC[C@@H]3O[C@@H](CC(=O)NC4CCC4)CC[C@H]32)c1`: the inhibition was -4.41% (inactive).

For the compound `C[C@H]1CCCCO[C@@H](CN(C)C(=O)c2ccccc2)[C@@H](C)CN([C@@H](C)CO)C(=O)c2cc(NS(=O)(=O)c3cccs3)ccc2O1`, the inhibition was -5.69% (inactive).

In the case of `C#CCOCCOCCOCCNc1nc(N2CCN(C(=O)[C@H](CO)n3cc([C@@H](N)C(C)C)nn3)CC2)nc(N2CCN(C(=O)[C@H](CCC(=O)O)n3cc([C@@H](N)[C@H](C)CC)nn3)CC2)n1`, the inhibition is -7.97% (inactive).

On to `COc1ccc(NC(=O)N[C@@H]2CC[C@H](CC(=O)NC3CCC3)O[C@H]2CO)cc1`, for which the inhibition was 4.37% (inactive).

Take `COC(=O)c1c(NC(=O)c2ccc(S(=O)(=O)N3CCOCC3)cc2)sc2c1CCN(C(C)C)C2`: the inhibition is 75% (active).

In the case of `C[C@@H]1CN([C@H](C)CO)C(=O)c2cccc(NS(=O)(=O)c3ccc(Cl)cc3)c2O[C@@H]1CN(C)Cc1ccc(Cl)c(Cl)c1`, the inhibition was -2.03% (inactive).

Consider `COc1cccc2sc3cc(NCC[C@@H]4CCCN4C)ccc3c(=O)c12`, for which the inhibition is 94% (active).

`C[C@@H]1CN([C@@H](C)CO)C(=O)Cc2cc(NC(=O)Nc3ccc4c(c3)OCO4)ccc2O[C@@H]1CN(C)S(=O)(=O)c1ccc(Cl)cc1`: the inhibition is 1.58% (inactive).

For the compound `CC(=O)N(C)C[C@@H]1Oc2ncc(-c3ccccc3F)cc2C(=O)N([C@H](C)CO)C[C@@H]1C`, the inhibition is -1.78% (inactive).

As for `O=C(CCCN1C(=O)c2cccc3cccc(c23)C1=O)N1CCN(Cc2ccc3c(c2)OCO3)CC1`, the inhibition was 8.9% (inactive).

For `Cc1noc(C)c1NC(=O)Nc1cccc2c1O[C@@H](CN(C)Cc1ccc3c(c1)OCO3)[C@@H](C)CN([C@@H](C)CO)C2=O`, the inhibition was 7.78% (inactive).
